Test results as given in PubChem BioAssay (NCATS).
“And” between values parts separate entries of the source, which are not always exact repeats. Identical values can stand only once. Records with an inconclusive call do not appear. The source made the active and inactive calls. Unless noted, the call rests on the fitted dose curve; in most records, active means well fitted curve in either direction with a large enough effect (not every such curve was filed as active); inconclusive means small, poorly fitted or top-dose-only effect, or another doubt; inactive means flat fitted curve, though single readings scatter.

Test system: not listed separately
Experiment: NFAT Signaling Pathway (AID 444);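 further: carbachol stimulus at about its EC50 of 1 µM final; on the % scale 0 is the no-effect control and ±100 the full control effect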
Settings: Jurkat NFAT-bla M1, carbachol, beta-lactamase ratio, 5 h; at 17.2 µM (top of the series)
Outline: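 Jurkat cells with NFAT-driven β-lactamase reporter and co-expressed M1 receptor, stimulated with carbachol (final 1 uM, ~EC50), compound titration, 5 h at 37 °C. CCF4 loaded 1 h at RT; 460/530 nm ratio gave %activity and AC50.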
For `O=c1[nH]oc2c1CCNC2`, the activity change, negative = inhibition was -9.07% (inactive).
In the case of `COc1c2c(cc3c1OCO3)CCN(C)C2`, the activity change, negative = inhibition is reported as -27% (inactive).
With `O=C(O)CCCc1ccc(N(CCCl)CCCl)cc1` the activity change, negative = inhibition was -26.3% (inactive).
In the case of `[N-]=[N+]=CC(=O)OC[C@H](N)C(=O)O`, the activity change, negative = inhibition is reported as -1.72% (inactive).
For `C#C[C@]1(O)CC[C@H]2[C@@H]3CCC4=CC(=O)CC[C@]4(C)[C@H]3CC[C@@]21C`, the activity change, negative = inhibition was 2.09% (inactive).
With `C[C@]12CCC(=O)C=C1CC[C@@H]1[C@@H]2CC[C@]2(C)C(=O)CC[C@@H]12` the activity change, negative = inhibition was 7.44% (inactive).
With `CNC(C)(C)Cc1ccccc1` the activity change, negative = inhibition was -3.4% (inactive).
In the case of `COc1ccc2c(c1)C13CCCC[C@@H]1C(C2)N(C)CC3` (some centres undefined), the activity change, negative = inhibition is reported as -1.88% (inactive).
For `O=c1oc2ccccc2c(O)c1Cc1c(O)c2ccccc2oc1=O`, the activity change, negative = inhibition was -5.31% (inactive).
In the case of `CC(C)c1cccc(C(C)C)c1O`, the activity change, negative = inhibition is reported as -3.69% (inactive).
With `O=C(CCCN1CCC2(CC1)C(=O)NCN2c1ccccc1)c1ccc(F)cc1` the activity change, negative = inhibition was -4.55% (inactive).
For `CCC1(CC)C(=O)C=CNC1=O`, the activity change, negative = inhibition was -4.7% (inactive).
With `CC(NC(C)(C)C)C(=O)c1cccc(Cl)c1` (centres undefined) the activity change, negative = inhibition was -27.5% (inactive).
For `C[N+]1(C)[C@@H]2CC(OC(=O)[C@H](CO)c3ccccc3)C[C@H]1[C@@H]1O[C@@H]12` (some centres undefined), the activity change, negative = inhibition was -68.4% (active).

Same assay, conditions: Jurkat NFAT-bla M1, carbachol, beta-lactamase ratio, 5 h; at 38 µM (top of the series)
With `O=c1[nH]oc2c1CCNC2` the activity change, negative = inhibition was 9.6% (inactive).
In the case of `O=C(O)CCCc1ccc(N(CCCl)CCCl)cc1`, the activity change, negative = inhibition is reported as -2.19% (inactive).
For `NCCc1ccc(O)cc1`, the activity change, negative = inhibition was 5.43% (inactive).
In the case of `CCCCC/C=C\C/C=C\C/C=C\C/C=C\CCCC(=O)NCC(=O)O`, the activity change, negative = inhibition is reported as -2.7% (inactive).
For `O=P1(N(CCCl)CCCl)NCCCO1` (centres undefined), the activity change, negative = inhibition was 4.3% (inactive).
In the case of `CC(C)c1cccc(C(C)C)c1O`, the activity change, negative = inhibition is reported as 7.25% (inactive).
In the case of `O=C(CCCN1CCC2(CC1)C(=O)NCN2c1ccccc1)c1ccc(F)cc1`, the activity change, negative = inhibition is reported as 10.5% (inactive).

Test system: not listed separately
Experiment: Stat Signaling Pathway (AID 446);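 further: ME-180 cervical cancer cells given 40 pM IL-6 alongside compound; SIE-controlled beta-lactamase reporter measured as 460/530 nm FRET emission ratio; on the % scale 0 is the no-effect control and ±100 the full control effect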
Settings: ME-180 (cervical carcinoma) SIE beta-lactamase reporter, IL-6 stimulated, 5 h; series mostly up to 17.2 µM; activity, negative = inhibition: at the top concentration
Outline: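 Emission at 460 and 530 nm (excitation 405 nm) reports SIE-controlled beta-lactamase in ME-180 cells. Cells received compound with 40 pM IL-6 for 5 hrs at 37 C; data scaled between 300 pM IL-6 and 125 nM JAK-inhibitor controls.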
In the case of `O=c1[nH]oc2c1CCNC2`, the outcome is reported as “inactive”.
For `COc1c2c(cc3c1OCO3)CCN(C)C2`, the “activity, negative = inhibition” value was -1.45% (inactive).
For `O=C(O)CCCc1ccc(N(CCCl)CCCl)cc1`, the outcome was “inactive”.
With `[N-]=[N+]=CC(=O)OC[C@H](N)C(=O)O` the “activity, negative = inhibition” value was 2.17% (inactive).
For `C#C[C@]1(O)CC[C@H]2[C@@H]3CCC4=CC(=O)CC[C@]4(C)[C@H]3CC[C@@]21C`, the “activity, negative = inhibition” value was 0.289% (inactive).
For `C[C@]12CCC(=O)C=C1CC[C@@H]1[C@@H]2CC[C@]2(C)C(=O)CC[C@@H]12`, the “activity, negative = inhibition” value was 4.53% (inactive).
For `CNC(C)(C)Cc1ccccc1`, the “activity, negative = inhibition” value was 22.2% (inactive).
With `COc1ccc2c(c1)C13CCCC[C@@H]1C(C2)N(C)CC3` (some centres undefined) the “activity, negative = inhibition” value was -1.07% (inactive).
For `CC(C)c1cccc(C(C)C)c1O`, the outcome was “inactive”.
With `CCC1(CC)C(=O)C=CNC1=O` the “activity, negative = inhibition” value was 0.778% (inactive).
With `CC(NC(C)(C)C)C(=O)c1cccc(Cl)c1` (centres undefined) the “activity, negative = inhibition” value was -3.15% (inactive).
In the case of `C[N+]1(C)[C@@H]2CC(OC(=O)[C@H](CO)c3ccccc3)C[C@H]1[C@@H]1O[C@@H]12` (some centres undefined), the “activity, negative = inhibition” value is reported as 5.24% (inactive).
With `CC(C)N(CCC(C(N)=O)(c1ccccc1)c1ccccn1)C(C)C` (centres undefined) the “activity, negative = inhibition” value was 5.66% (inactive).

Target: Glucocorticoid receptor (Homo sapiens) (UniProt P04150)
Sequence (P04150 whole entry, looked up): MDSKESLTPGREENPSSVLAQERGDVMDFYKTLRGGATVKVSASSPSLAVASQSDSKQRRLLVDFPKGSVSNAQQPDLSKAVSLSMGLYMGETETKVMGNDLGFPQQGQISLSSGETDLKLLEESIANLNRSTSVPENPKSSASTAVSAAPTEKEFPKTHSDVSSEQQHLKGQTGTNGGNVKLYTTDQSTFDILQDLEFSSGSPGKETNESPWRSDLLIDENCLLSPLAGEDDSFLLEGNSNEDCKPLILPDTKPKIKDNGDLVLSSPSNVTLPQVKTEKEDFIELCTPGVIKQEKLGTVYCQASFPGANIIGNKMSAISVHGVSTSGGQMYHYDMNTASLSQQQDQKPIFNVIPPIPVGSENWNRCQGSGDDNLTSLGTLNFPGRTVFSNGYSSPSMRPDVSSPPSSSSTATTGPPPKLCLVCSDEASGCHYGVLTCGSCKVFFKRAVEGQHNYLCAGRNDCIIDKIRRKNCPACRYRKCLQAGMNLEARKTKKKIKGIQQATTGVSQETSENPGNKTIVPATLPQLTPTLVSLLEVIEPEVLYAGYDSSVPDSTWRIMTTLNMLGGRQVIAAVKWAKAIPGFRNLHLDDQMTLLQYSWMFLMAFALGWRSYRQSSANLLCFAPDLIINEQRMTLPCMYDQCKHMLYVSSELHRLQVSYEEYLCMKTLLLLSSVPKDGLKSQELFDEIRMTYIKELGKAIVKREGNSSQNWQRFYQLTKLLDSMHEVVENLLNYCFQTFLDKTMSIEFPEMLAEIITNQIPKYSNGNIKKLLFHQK
Experiment: GR-EFC Redistribution (AID 451; calls by dose curve; further: potency means the concentration at half of the fitted maximal effect)
Settings: CHO-K1 GR-EFC translocation, beta-gal luminescence, 2 h
Outline: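 CHO-K1 cells expressing nuclear EA and GR-ED fragments of b-gal; compounds titrated up to 46 uM final, 2 h at 37 C. GR nuclear translocation read as complemented b-gal luminescence after 1 h RT detection.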
In the case of `O=c1[nH]oc2c1CCNC2`, the Potency is reported as > 46 µM (inactive) and > 20.6 µM (inactive).
With `COc1c2c(cc3c1OCO3)CCN(C)C2` the Potency was > 20.6 µM (inactive).
For `NCCc1ccc(O)cc1`, the Potency was > 46 µM (inactive).
In the case of `O=P1(N(CCCl)CCCl)NCCCO1` (centres undefined), the Potency is reported as > 46 µM (inactive).
For `C=CCN1C[C@H](C)N([C@H](c2ccc(C(=O)N(CC)CC)cc2)c2cccc(OC)c2)C[C@H]1C`, the Potency was > 46 µM (inactive).
In the case of `Cc1ncsc1CCCl`, the Potency is reported as > 46 µM (inactive).
In the case of `CNC(C)(C)Cc1ccccc1`, the Potency is reported as > 20.6 µM (inactive).
In the case of `COc1ccc2c(c1)C13CCCC[C@@H]1C(C2)N(C)CC3` (some centres undefined), the Potency is reported as > 20.6 µM (inactive).
With `O=C(CCCN1CCC2(CC1)C(=O)NCN2c1ccccc1)c1ccc(F)cc1` the Potency was > 46 µM (inactive) and > 20.6 µM (inactive).
For `CCC1(CC)C(=O)C=CNC1=O`, the Potency was > 20.6 µM (inactive).

Target: Mitogen-activated protein kinase 10 (Mus musculus) (UniProt Q61831)
Experiment: JNK3 AlphaScreen Assay (AID 530);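 further: kinase came from lysate of stimulated human HepG2 cells; signal reports phosphorylation of biotinylated GST-cJun 1-79 at Ser73 with 10 µM ATP; on the % scale 0 is the no-effect control and ±100 the full control effect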
Settings: JNK3 lysate, c-Jun phosphorylation; series mostly up to 57.1 µM; activity change, negative = inhibition: at the top concentration
Outline: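 HepG2 lysate (IL-1b/TNFa pre-activated) + biotin-GST-cJun 1-79 + anti-pSer73 cJun; cpd titration, 15 min RT; ATP 10 uM start; Tris pH 7.6, MgCl2, DTT, vanadate; beads in EDTA buffer; AlphaScreen.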
For `O=c1[nH]oc2c1CCNC2`, the outcome was “inactive”.
In the case of `COc1c2c(cc3c1OCO3)CCN(C)C2`, the “activity change, negative = inhibition” value is reported as -0.19% [at 25.6 µM] (inactive).
With `O=C(O)CCCc1ccc(N(CCCl)CCCl)cc1` the outcome was “inactive”.
For `NCCc1ccc(O)cc1`, the outcome was “inactive”.
For `Oc1ccc(Cl)cc1`, the “activity change, negative = inhibition” value was -0.877% (inactive).
For `CCCCC/C=C\C/C=C\C/C=C\C/C=C\CCCC(=O)NCC(=O)O`, the “activity change, negative = inhibition” value was 1.28% (inactive).
With `Nc1ccccc1` the “activity change, negative = inhibition” value was 15.6% (inactive).
For `COC(=O)C(c1ccccc1)C1CCCCN1` (centres undefined), the “activity change, negative = inhibition” value was 13.7% (inactive).
For `C[C@]12CCC(=O)C=C1CC[C@@H]1[C@@H]2CC[C@]2(C)C(=O)CC[C@@H]12`, the outcome was “inactive”.
In the case of `CCOC(=O)CC(SP(=S)(OC)OC)C(=O)OCC` (centres undefined), the “activity change, negative = inhibition” value is reported as 20.1% (inactive).
For `O=P1(N(CCCl)CCCl)NCCCO1` (centres undefined), the outcome was “inactive”.
For `C=CCN1C[C@H](C)N([C@H](c2ccc(C(=O)N(CC)CC)cc2)c2cccc(OC)c2)C[C@H]1C`, the “activity change, negative = inhibition” value was 2.87% (inactive).
For `CN1C[C@H](C(=O)N[C@]2(C)O[C@@]3(O)[C@@H]4CCCN4C(=O)[C@H](Cc4ccccc4)N3C2=O)C=C2c3cccc4[nH]cc(c34)C[C@H]21`, the “activity change, negative = inhibition” value was -18.1% (inactive).
For `Cc1ncsc1CCCl`, the “activity change, negative = inhibition” value was 43.8% (inactive).
For `Nc1ccccc1C(=O)O`, the “activity change, negative = inhibition” value was 8.86% (inactive).
For `CC(C)NC(C)C`, the “activity change, negative = inhibition” value was 27.3% (inactive).
In the case of `CCC(C)(C)c1ccc(O)cc1`, the “activity change, negative = inhibition” value is reported as -5.26% (inactive).
With `CNC(C)(C)Cc1ccccc1` the “activity change, negative = inhibition” value was -2.44% [at 25.6 µM] (inactive).
In the case of `COc1ccc2c(c1)C13CCCC[C@@H]1C(C2)N(C)CC3` (some centres undefined), the “activity change, negative = inhibition” value is reported as 2.01% [at 25.6 µM] (inactive).
For `C[C@]1(O)CC[C@H]2[C@@H]3CCC4=CC(=O)CC[C@]4(C)[C@@]3(F)[C@@H](O)C[C@@]21C`, the “activity change, negative = inhibition” value was 14% (inactive).
For `CC(C)c1cccc(C(C)C)c1O`, the outcome was “inactive”.
For `O=C(CCCN1CCC2(CC1)C(=O)NCN2c1ccccc1)c1ccc(F)cc1`, the outcome was “inactive”.
With `CCC1(CC)C(=O)C=CNC1=O` the “activity change, negative = inhibition” value was 1.67% [at 25.6 µM] (inactive).
In the case of `C[C@]12CCC(=O)C=C1CC[C@@H]1[C@@H]2CC[C@@]2(C)[C@H]1CC[C@]2(C)O`, the “activity change, negative = inhibition” value is reported as -11.2% (inactive).
For `Clc1cccc(SC2CCNCC2)n1`, the “activity change, negative = inhibition” value was 0.899% (inactive).
